Assay results: PubChem BioAssay (NCATS)
Results filed as inconclusive are left out. Active and inactive are the calls of the source. The call rests on the fitted dose curve; in most records, active means well fitted curve in the direction sought with a large enough effect in the signal ratio; inconclusive means small, poorly fitted or top-dose-only effect, or a change in a side signal; inactive means no such curve, though single readings can be large or run the other way; the % refers to the signal ratio.

Target: Tumor necrosis factor (Homo sapiens) (UniProt P01375)
Sequence (P01375 whole entry, looked up): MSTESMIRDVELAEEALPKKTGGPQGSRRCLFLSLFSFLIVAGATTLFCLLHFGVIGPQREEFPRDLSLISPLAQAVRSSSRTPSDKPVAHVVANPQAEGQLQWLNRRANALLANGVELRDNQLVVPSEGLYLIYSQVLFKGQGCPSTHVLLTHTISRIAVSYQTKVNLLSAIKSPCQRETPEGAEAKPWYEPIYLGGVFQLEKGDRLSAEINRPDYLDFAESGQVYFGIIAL
Assay: qHTS assay to identify small molecules that stimulate Tumor Necrosis Factor-alpha (TNF-alpha) secretion (AID 651757)
Details: Human cells, HTRF 665/615 ratio; series mostly up to 92.2 µM
Excerpt: National Center for Advancing Translational Sciences [NCATS]
NIH Chemical Genomics Center [NCGC]
National Institutes of Environmental Health Sciences [NIEHS]
National Toxicology Program [NTP]
Tumor Necrosis Factor-alpha (TNF-alpha), a secreted cytokine, plays an important role in inflammatory diseases and immune disorders. TNF-alpha, a 17 kDa cytokine, is mainly secreted by activated macrophages and monocytes in response to several inflammatory and immunological stimuli. To study the effect of environmental chemicals on TNF-alpha secretion, a homogeneous TNF-alpha assay was developed using Time Resolved fluorescence (HTRF) technology based on Time Resolved Fluorescent Resonance Energy Transfer (TR-FRET) (Leister et al., Current Chemical Genomics, 5:21-29, 2011). This assay allows measuring TNF-alpha secreted from the cells in a 1536-well plate format.
THP-1 cells were dispensed at 3000 cells/5ul/well in 1536-well white solid plates. After addition of 23 nl of compound, positive controls and DMSO only, the assay plates were incubated at 37 C for 17 hrs, followed by addition of 5 uLof mixture of cryptate labeled and XL665 labeled anti-TNF-alpha antibodies. After the assay plates were incubated at room temperature for 3 hr, the plates were measured by an EnVision plate reader.

SMILES	outcome
C[C@]12C/C(=C/O)C(=O)C[C@@H]1CC[C@@H]1[C@@H]2CC[C@@]2(C)[C@H]1CC[C@]2(C)O	inactive
NCC(O)c1ccc(O)cc1 (stereo unspecified)	inactive
N[C@@H](Cc1ccc(N(CCCl)CCCl)cc1)C(=O)O	inactive
Clc1ccc(COC(Cn2ccnc2)c2ccc(Cl)cc2Cl)cc1 (stereo unspecified)	inactive
CNCC(O)c1ccc(O)cc1 (stereo unspecified)	inactive
OCCOc1ccccc1	inactive
Oc1ccc(Cl)cc1Cc1ccccc1	inactive
Oc1ccccc1-c1ccccc1	inactive
CCCC(C)(COC(N)=O)COC(=O)NC(C)C (stereo unspecified)	inactive
Oc1cccc2cccnc12	inactive
CCOP(=S)(OCC)Oc1cc(C)nc(C(C)C)n1	inactive
